This is a sample that favours compounds with a hit; in the whole collection about 4.8% have one here.
HepG2 tox-1 – counter-screen for TGF-b inhibitors: cytotoxicity in HepG2 cells | Potency, µM (titrated, usually from 46.1 µM), without a hit: at the highest dose activity change, negative = cytotoxicity, hits mostly cytotoxic | actives 0.76% (n = 410,000) | HepG2 CAGA-GFP viability, ATP luminescence, 18 h | AID 588856; also: potency is read from the fitted curve at half-maximal effect
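CellTiter-Glo luminescence gave cytotoxicity after 18 hours at 37 degrees C. The cells were HepG2 CAGA-GFP in 1% FBS DMEM, stimulated with 500 pg/mL TGF-beta after compound addition. %Activity was normalised to no-cell wells (complete cell-killing) and DMSO (no toxicity), and curves were fitted and classified.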
ATXN2 expr inh – ATXN2 expression inhibition; actives 0.72% (n = 360,000); AID 1745845; HEK-293 ATXN2-luciferase reporter, luminescence, 24 h; Potency, µM (top dose mostly 57 µM), for the others: at the top dose activity change, negative = inhibition, usual class: inhibitors; also: potency is read from the fitted curve at half-maximal effect; % is scaled to controls: 0 for no effect and ±100 for the full control effect; nearly all actives have a fitted effect of over 55% in size
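qHTS (up to 57 uM final) was run with 24 h compound exposure of reporter cells at 37 °C. Each well was multiplexed: SteadyGlo luminescence measured ATXN2-luciferase expression after a fluorogenic Gly-Phe-AFC viability readout (25 uM final).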
S2 tox – cell viability loss in ATXN counter-screen; S2 cells (HEK-293 line with an ATXN2-luciferase reporter) viability, CellTiter-Fluor protease fluorescence, 24 h; AID 651635; actives 0.49% (n = 400,000); Potency, µM (highest dose often 56.7 µM), usual class: cytotoxic; also: potency is read from the fitted curve at half-maximal effect; nearly all actives have a fitted effect of over 40% in size
DRD3 agonist – agonists of human D3 dopamine receptor; max activation, %; AID 652048; D3R DiscoveRx beta-arrestin cells, luminescence, 90 min; P35462; actives 0.58% (n = 410,000); in the data active = max activation above about 30%; also: 0% is about no effect
Target sequence (P35462 whole entry, looked up): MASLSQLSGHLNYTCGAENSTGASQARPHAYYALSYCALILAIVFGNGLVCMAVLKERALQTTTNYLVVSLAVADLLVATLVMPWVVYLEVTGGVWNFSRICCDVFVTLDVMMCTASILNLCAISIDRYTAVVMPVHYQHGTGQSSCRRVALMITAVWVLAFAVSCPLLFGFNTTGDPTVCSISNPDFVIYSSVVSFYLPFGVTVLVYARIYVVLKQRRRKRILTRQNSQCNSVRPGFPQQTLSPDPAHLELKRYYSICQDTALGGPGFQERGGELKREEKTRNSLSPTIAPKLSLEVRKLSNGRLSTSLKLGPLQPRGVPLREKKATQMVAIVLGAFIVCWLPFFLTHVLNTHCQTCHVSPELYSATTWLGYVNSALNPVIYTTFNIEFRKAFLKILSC
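Agonist mode: compounds and dopamine controls were applied to plated cells for 90 min at 37 degrees C after an overnight attachment at 1500 cells/well. Luminescent read-out followed 30 - 60 minutes at room temperature with DiscoveRx detection reagent.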
TGFb inhibitor – inhibitors of TGF-b signaling; Potency, µM (doses to about 46.1 µM), for inactives: at the top dose activity, negative = inhibition, usual class: inhibitors; actives 1.2% (n = 410,000); AID 588855; HepG2 CAGA-GFP TGF-b/SMAD3 reporter, GFP fluorescence, 18 h; TGF-beta stimulated, 500 pg/mL final; also: potency is read from the fitted curve at half-maximal effect; % is scaled to controls: 0 for no effect and ±100 for the full control effect; nearly all actives have a fitted effect of over 65% in size
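Inhibition of TGF-beta-driven CAGA-GFP reporter expression in HEPG2 cells is measured by cellular GFP fluorescence after 18 h stimulation with 500 pg/mL recombinant TGF-beta in 1% FBS medium at 37 degrees C.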
DRD3 antagonist – D3 dopamine receptor (human) antagonism; P35462; D3R cells, DiscoveRx beta-arrestin luminescence, antagonist mode; active compounds read low; max response, negative = inhibition, %; actives 2.5% (n = 360,000); AID 652054; in the data active = max response below about -50%; inconclusive = no clear call, values can overlap the other calls; also: % is scaled to controls: 0 for no effect and ±100 for the full control effect
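Cells plated overnight at 1500 cells/well, then exposed to library compounds with dopamine controls for 90 minutes at 37 degrees C. DiscoveRx reagent added for 30–60 minutes at room temperature; luminescence read, quantitative HTS format.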
TGFb CAGA inh – TGF-b pathway inhibition, cherry-pick retest; shares compounds with TGFb inhibitor; HepG2 CAGA-GFP TGF-b reporter, GFP fluorescence, 18 h; cells stimulated with TGF-beta, 500 pg/mL; Potency, µM (titrated, usually from 46.1 µM), inactives show at the highest dose activity, negative = inhibition, actives largely listed as inhibitors; actives 63% (n = 1,600); also: potency is read from the fitted curve at half-maximal effect; % is scaled to controls: 0 for no effect and ±100 for the full control effect; nearly all actives have a fitted effect of over 65% in size
HepG2 tox-2 – toxic to HepG2 cells in TGF-b counterscreen; shares compounds with TGFb inhibitor; HepG2 CAGA-GFP viability, ATP luminescence, 18 h; cells stimulated with TGF-beta, 500 pg/mL; Potency, µM (doses to about 46.1 µM), for inactives: at the highest dose activity, negative = cytotoxicity, actives largely listed as inhibitors; actives 27% (n = 1,600); AID 720535; also: potency is read from the fitted curve at half-maximal effect; % is scaled to controls: 0 for no effect and ±100 for the full control effect; nearly all actives have a fitted effect of over 70% in size
TGFb CCL64 inh – TGF-b inhibition, CCL64 orthogonal assay | CCL64 CAGA-GFP reporter, TGF-b stimulated, GFP fluorescence, 18 h | Potency, µM (series often up to 46.1 µM), without a hit: at the highest dose activity, negative = inhibition, actives largely listed as inhibitors | actives 41% (n = 1,600) | shares compounds with TGFb inhibitor | AID 720536; also: potency is read from the fitted curve at half-maximal effect; nearly all actives have a fitted effect of over 65% in size
COP TGFb inh – validation of TGF-b inhibitors in HepG2 COP promoter reporter | shares compounds with TGFb inhibitor | HepG2 COP-GFP TGF-b reporter, GFP fluorescence, 18 h; cells stimulated by added recombinant TGF-beta | Potency, µM (titrated, usually from 46.1 µM), for inactives: top-dose activity, negative = inhibition, actives largely listed as inhibitors | actives 3% (n = 1,600) | AID 720537; also: potency is read from the fitted curve at half-maximal effect; nearly all actives have a fitted effect of over 70% in size
* marks the source's active call; other numbers are inactive results; i = inactive; u = inconclusive; x = no result shown. Unless noted, calls follow the shape of the dose curve; as a rule, active = well fitted curve in the direction sought with a large enough effect; inconclusive = small, poorly fitted or top-dose-only effect, or another doubt; inactive = no such curve, though single readings can be large; an effect the other way counts as inactive or inconclusive.

SMILES	HepG2 tox-1	ATXN2 expr inh	S2 tox	DRD3 agonist	TGFb inhibitor	DRD3 antagonist	TGFb CAGA inh	HepG2 tox-2	TGFb CCL64 inh	COP TGFb inh
Nc1nnnn1/N=C/C(Br)=C/c1ccccc1	-30%	25µM*	14µM*	-14	3.5µM*	-100*	u	u	u	34%
O=C1c2cccc(OCc3ccc(F)cc3)c2CCN1Cc1ccc(F)cc1	-29%	u	i	6	6.3µM*	6	23µM*	u	13µM*	31%
CCCCOC(=O)c1ccc(NC(=O)Cc2coc3c(C)c(C)ccc23)cc1	-58%	-26%	i	8	u	x	x	x	x	x
COc1ccc(-c2nc(CN3CCC(c4ccccc4)CC3)c(C)o2)cc1OC	-25%	-7%	i	-20	-22%	-1	x	x	x	x
O=c1c2ccccc2sn1-c1ccc(Cl)c(S(=O)(=O)N2CCOCC2)c1	-35%	x	x	x	u	x	x	x	x	x
CCN(C(=O)CSc1ncc(S(=O)(=O)c2ccc(C)c(Cl)c2)c(=O)[nH]1)c1cccc(C)c1	-28%	-9%	i	-5	-6%	x	x	x	x	x
CN(C)c1ncnc2c1nnn2C1OC(CO)C(O)C1O (configuration not stated)	-68%	x	u	-1	0.56µM*	-10	2.1µM*	u	u	20%
CCNc1nc(N)c(C(=O)c2ccc(Cl)s2)s1	-1%	43%	i	-2	13µM*	-51*	6.5µM*	u	u	15%
CC(C)Sc1ncc(Cl)c(C(=O)Nc2ccc(S(=O)(=O)N3CCCCC3C)cc2)n1 (configuration not stated)	-5%	-4%	i	1	-10%	x	x	x	x	x
Cc1ccc(NC(=O)/C=C/c2ccc([N+](=O)[O-])s2)c(C)c1	7.9µM*	8.9µM*	u	-11	5µM*	u	u	10µM*	4.1µM*	26%
O=S(=O)(NC1CCCC1)c1ccc(S(=O)(=O)N2CCc3ccccc32)cc1	4%	u	u	6	u	11	9.2µM*	-18%	-2%	-11%
O=[N+]([O-])c1ccc(S(=O)(=O)c2cccc(C(F)(F)F)c2)nc1	13µM*	u	16µM*	-33	6.3µM*	-126*	3.7µM*	7.3µM*	2.6µM*	16µM*
NC(=S)Nc1cccc2cc3ccccc3cc12	-15%	-9%	u	3	0%	u	x	x	x	x
Cc1ccc(/C=N/n2c(-c3ccccc3)csc2=S)cc1	x	-1%	i	-15	x	x	x	x	x	x
NC(c1csc(NC(=O)Nc2ccc(OC(F)(F)F)cc2)n1)C1CCCCC1 (configuration not stated)	7.9µM*	u	u	-2	8.9µM*	1	u	18µM*	21µM*	u
NC(=O)c1cc[n+](CC2=C(C(=O)[O-])N3C(=O)[C@@H](NC(=O)Cc4cccs4)[C@H]3SC2)cc1	x	2%	i	7	x	x	x	x	x	x
Cc1cccc(C)c1OCC(=O)Nc1oc(-c2ccccc2)c(-c2ccccc2)c1C#N	-5%	-1%	i	26	13µM*	26	u	u	u	27%
CN(C(=O)Cn1nnc(-c2ccc(S(C)(=O)=O)cc2)n1)c1ccccc1	-5%	9%	i	-1	u	x	x	x	x	x
O=C(COc1ccccc1)N[C@@H]1c2ccccc2CC[C@H]1OCc1ccccc1	-23%	-37%	i	4	16µM*	0	u	u	18µM*	36%
Clc1nc(Cl)nc(N(c2ccccc2)c2ccccc2)n1	-46%	-1%	i	-2	u	-21	u	u	u	36%
COc1cccc(NC(=O)CCN2CCN(CCO)CC2)c1	-1%	-10%	i	-16	19%	x	x	x	x	x
CCN(C[C@H]1N[C@@](Cc2ccccc2)(C(=O)OC)[C@H]2C(=O)N(Cc3ccccc3)C(=O)[C@@H]12)C(=O)Nc1ccc(F)cc1	-6%	-18%	u	-2	13µM*	-6	23µM*	-17%	u	-2%
CN(C)CCNC(=O)c1cc2cc(Br)ccc2oc1=O	-17%	1%	i	-9	2%	27	x	x	x	x
Oc1ccccc1-c1nc(NCc2cccnc2)c2ccccc2n1	-21%	u	i	4	20µM*	5	u	u	u	17%
CCOC(=O)NC(NCc1ccccc1)(C(F)(F)F)C(F)(F)F	-15%	7%	i	6	-4%	6	x	x	x	x
O=C(c1cnsn1)N1CCOc2ccc(C(O)C(c3ccccc3)c3ccccc3)cc2C1 (configuration not stated)	x	x	i	x	x	x	x	x	x	x
Cc1cc(C)cc(NC(=O)C2CCCN(S(=O)(=O)c3cccc4nsnc34)C2)c1 (configuration not stated)	-18%	2%	i	-15	-24%	x	x	x	x	x
